Target: SLC39A12
Experiment: pooled miR-30 sensor sort-seq; sequence = guide strand
Settings: shRNA
Also: reference of the scale not given here.

Sequence	sensor-assay potency score (higher = more potent)
TTTTGATACAAGTACTTCTGGT	-0.57
TTTTTGATACAAGTACTTCTGG	0.0669
TAGAAATATCTCCACCAGCTGC	-1.07
TTGCTTGTCACTTAACTTGCTT	-0.0821

Target: SLC39A3
Experiment: as above
Settings: shRNA

Sequence	sensor-assay potency score (higher = more potent)
TCTGTCTCGATGATCTTCACGG	-0.084
TGATTATCAGGTGACAACCGAC	-1.07
AAAATCTGTCTCGATGATCTTC	0.079
TCAGTGTTGAAAATGCATCAGA	-0.941
TTACCTTTTCCCTCACAGCGGG	-0.333
TTGCAGAGAGAGAGGATCTTTT	-0.914
TGTCTCGATGATCTTCACGGGG	-0.768
TAGTCGGTGCTGATGTGGCCGA	-1.33
TACCTTTTCCCTCACAGCGGGC	-1.41
TAGGTGGGTAGTCTGGTCTGAT	-0.578
TTAAAAAGTAGCAGTGCTCTGA	0.00339
TTTCTGGACACTAGGCACGAGG	-1.43

Target: SLC44A2
Experiment: as above
Settings: shRNA

Sequence	sensor-assay potency score (higher = more potent)
TTTGATGAGTGCAATCGCGATG	-0.724
TGTAGCAGTGAAATATTCCGTA	0.424
TCTTTGATGAGTGCAATCGCGA	-1.09
TACTTGTTTCTCGCAGTCTGGA	-0.0969
TTATAGACCGCTTCGTTGGAAG	-0.973
TATAGTACTCAAAGTCCCGGGA	-0.338
TCAGACACAAACACCGTCCTTC	0.677
TAATCCAGTACCAAGAGACGGT	0.196
TTATAGTACTCAAAGTCCCGGG	0.0732
TTACTTGTTTCTCGCAGTCTGG	-0.794
TTGTTGGTCTTGTTCAAGGGTT	-0.803

Target: SLC45A3
Experiment: as above
Settings: shRNA

Sequence	sensor-assay potency score (higher = more potent)
TAAAACAGCGTGAAGGTCATGA	0.302
TGAACTTCTCCTCTACCCCCAC	-0.547
AAAGGTTAGCAGGTTGACCAGC	-0.476
AAGGTCATGAGTGCCATCCAGC	-1.03
TCTTGTCAAATACTACCTGTGT	-0.281
TAGGTGTGTCTCAACTAGGAGG	-0.961
TTTGGGCAGGAACACCTGCTTC	-1.54
TAGCAGGTTGACCAGCAAGAGC	-1.81
TAGCTGTTAACCCTGAGCCTGG	-0.971
TAGGCAGTGACAGACTGGCTGA	-0.555
AAATCCGTGTAAAACAGCGTGA	-0.511
TTCATCATAGTGTCTCCGGGCC	0.0522
